Experimental data from PubChem BioAssay (Tox21).
“And” between values parts separate entries of the source, which are not always exact repeats. Equal entries are not always repeated. The source made the active and inactive calls. Where a call stands in place of a potency, no number is given. Unless noted, the call rests on the fitted dose curve; in most records, active means well fitted curve in the direction sought with a large enough effect in the repeat runs; inconclusive means weak or mixed curves; inactive means no such curve, though single readings can be large; an effect the other way counts as inactive or inconclusive.

Legend:
[1] = qHTS assay to identify small molecule antagonists of the thyroid receptor (TR) signaling pathway (AID 743065); further: nearly all actives have a fitted effect of over 55% in size; further: potency means the concentration at half of the fitted maximal effect
Method in brief: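 GH3.TRE-Luc rat pituitary cells carrying two TR response elements driving luciferase were plated for 4 h, given compound plus 1 nM T3 (final), and incubated 23.5 h at 37 C. ONE-Glo luminescence measured reporter inhibition; CellTiter-Fluor fluorescence tracked cytotoxicity.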

[2] = tested on: thyroid hormone receptor (rat, GH3 cells); test: qHTS assay to identify small molecule agonists of the thyroid receptor (TR) signaling pathway (AID 743066; calls by dose curve)
[3] = qHTS assay to identify small molecule antagonists of the estrogen receptor alpha (ER-alpha) signaling pathway - cell viability counter screen (AID 743074; calls by dose curve;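 further: HEK293 cells carrying ER-alpha-UAS-bla reporter stimulated with 17beta-estradiol; nearly all actives have a fitted effect of over 45% in size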)
[4] = molecular target: Aromatase (Homo sapiens) (UniProt P11511); test: qHTS assay to identify aromatase inhibitors (AID 743083); further: nearly all actives have a fitted effect of over 55% in size; further: potency means the concentration at half of the fitted maximal effect
Aromatase (Homo sapiens), sequence (P11511 whole entry, looked up): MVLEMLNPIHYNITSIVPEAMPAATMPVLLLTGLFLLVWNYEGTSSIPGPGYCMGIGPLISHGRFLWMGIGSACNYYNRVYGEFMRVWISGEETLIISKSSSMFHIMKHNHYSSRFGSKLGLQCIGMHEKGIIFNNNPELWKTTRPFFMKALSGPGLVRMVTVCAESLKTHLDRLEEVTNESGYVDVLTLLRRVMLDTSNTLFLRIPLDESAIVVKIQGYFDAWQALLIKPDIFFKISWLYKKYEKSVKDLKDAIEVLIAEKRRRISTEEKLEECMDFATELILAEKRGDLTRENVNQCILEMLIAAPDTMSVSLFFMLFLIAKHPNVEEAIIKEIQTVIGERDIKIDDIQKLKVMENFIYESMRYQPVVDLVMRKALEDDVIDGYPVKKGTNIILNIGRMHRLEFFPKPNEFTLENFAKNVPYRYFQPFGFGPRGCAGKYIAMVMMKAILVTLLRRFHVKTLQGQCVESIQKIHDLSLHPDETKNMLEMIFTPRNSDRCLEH

[5] = qHTS assay to identify aromatase inhibitors - cell viability counter screen (AID 743084);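 further: cells stimulated with testosterone during compound exposure; nearly all actives have a fitted effect of over 55% in size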
[6] = molecular target: Aryl hydrocarbon receptor (Homo sapiens) (UniProt P35869); test: qHTS assay to identify small molecule that activate the aryl hydrocarbon receptor (AhR) signaling pathway (AID 743085); further: nearly all actives have a fitted effect of over 15% in size; further: potency means the concentration at half of the fitted maximal effect;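 on activation: HG2L7.5c1 human HepG2 liver cells with stably integrated DRE-driven firefly reporter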
Aryl hydrocarbon receptor (Homo sapiens), sequence (P35869 whole entry, looked up): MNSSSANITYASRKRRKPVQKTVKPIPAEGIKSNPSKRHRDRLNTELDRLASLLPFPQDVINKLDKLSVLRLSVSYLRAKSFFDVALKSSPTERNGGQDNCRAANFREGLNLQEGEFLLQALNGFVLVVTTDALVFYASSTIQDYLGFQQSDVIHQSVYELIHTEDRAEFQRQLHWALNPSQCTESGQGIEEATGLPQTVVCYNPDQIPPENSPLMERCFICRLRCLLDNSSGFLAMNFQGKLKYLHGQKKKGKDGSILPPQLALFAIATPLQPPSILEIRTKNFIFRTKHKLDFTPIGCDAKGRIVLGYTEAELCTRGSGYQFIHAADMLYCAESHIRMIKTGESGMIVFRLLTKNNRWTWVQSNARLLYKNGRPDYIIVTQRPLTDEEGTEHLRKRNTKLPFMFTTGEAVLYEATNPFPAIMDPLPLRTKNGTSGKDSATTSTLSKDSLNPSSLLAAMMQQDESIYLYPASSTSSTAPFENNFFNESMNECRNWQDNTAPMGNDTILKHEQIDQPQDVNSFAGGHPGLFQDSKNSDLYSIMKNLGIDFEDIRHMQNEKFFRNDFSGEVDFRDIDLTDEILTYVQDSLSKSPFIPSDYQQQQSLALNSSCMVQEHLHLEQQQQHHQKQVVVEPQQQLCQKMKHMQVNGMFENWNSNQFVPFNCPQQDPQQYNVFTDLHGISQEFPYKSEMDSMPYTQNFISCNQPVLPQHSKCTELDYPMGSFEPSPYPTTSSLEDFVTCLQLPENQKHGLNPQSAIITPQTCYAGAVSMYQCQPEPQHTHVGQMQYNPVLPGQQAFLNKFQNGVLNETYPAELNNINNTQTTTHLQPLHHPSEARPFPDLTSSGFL
Method in brief: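 A multiplexed format paired cell viability (CellTiter-Fluor fluorescence) with AhR-dependent luciferase output (ONE-Glo luminescence) in the same wells of HepG2 DRE-luc cells after 24 h compound exposure at 37C.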

[7] = qHTS assay to identify small molecule that activate the aryl hydrocarbon receptor (AhR) signaling pathway - cell viability counter screen (AID 743086); further: nearly all actives have a fitted effect of over 45% in size; further: potency means the concentration at half of the fitted maximal effect
Method in brief: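 HepG2-AhR-luc (HG2L7.5c1) cells, 4000/well, were preincubated 5 h at 37C, exposed to compound in qHTS format for 24 hr at 37C, then given CellTiter-Fluor for 30 min; viability was read as fluorescence in the reporter wells.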

[8] = molecular target: Peroxisome proliferator-activated receptor gamma (Homo sapiens) (UniProt P37231); test: qHTS assay to identify small molecule agonists of the peroxisome proliferator-activated receptor gamma (PPARg) signaling pathway (AID 743094; active means well fitted activation curve with a large enough effect in the signal ratio in the repeat runs, not every such curve was filed as active; inconclusive means weak or mixed curves, or effect the other way; inactive means no such curve, though single readings can be large or run the other way; the % refers to the signal ratio)
Peroxisome proliferator-activated receptor gamma (Homo sapiens), sequence (P37231 whole entry, looked up): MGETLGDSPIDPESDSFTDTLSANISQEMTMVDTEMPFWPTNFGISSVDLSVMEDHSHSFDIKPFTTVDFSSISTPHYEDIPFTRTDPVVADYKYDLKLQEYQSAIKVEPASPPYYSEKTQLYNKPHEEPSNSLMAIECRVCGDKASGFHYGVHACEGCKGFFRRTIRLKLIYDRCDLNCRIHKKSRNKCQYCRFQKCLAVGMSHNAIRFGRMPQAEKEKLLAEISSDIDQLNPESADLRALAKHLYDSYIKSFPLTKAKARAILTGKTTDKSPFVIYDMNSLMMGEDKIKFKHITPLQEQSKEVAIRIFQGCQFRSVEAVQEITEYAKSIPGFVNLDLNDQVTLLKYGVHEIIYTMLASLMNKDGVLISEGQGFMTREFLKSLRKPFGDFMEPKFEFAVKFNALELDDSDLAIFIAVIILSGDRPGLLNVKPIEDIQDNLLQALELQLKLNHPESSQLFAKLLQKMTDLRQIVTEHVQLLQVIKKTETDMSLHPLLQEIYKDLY
Method in brief: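 Agonism was assessed in a beta-lactamase reporter system, HEK293H cells with a stably integrated UAS-bla construct under PPARg control; the 17 h treatment at 37C preceded a 1 h room-temperature FRET substrate read.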

[9] = qHTS assay for small molecule agonists of the antioxidant response element (ARE) signaling pathway (AID 743202; active means well fitted activation curve with a large enough effect in the signal ratio in the repeat runs, not every such curve was filed as active; inconclusive means weak or mixed curves, or effect the other way; inactive means no such curve, though single readings can be large or run the other way; the % refers to the signal ratio; further: potency means the concentration at half of the fitted maximal effect)
Method in brief: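 Following a 16 h, 37 C exposure of reporter HepG2 cells (ARE-driven beta-lactamase, 2,000 cells/well) to compounds, FRET substrate was applied for 2 h at room temperature and fluorescence intensity recorded.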

[10] = qHTS assay for small molecule activators of the heat shock response signaling pathway - cell viability counter screen (AID 743209); further: nearly all actives have a fitted effect of over 50% in size; further: potency means the concentration at half of the fitted maximal effect
Method in brief: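 Compounds dissolved in DMSO were added to overnight-plated HSE-bla HeLa cells and left 5 h at 37 C. Cell viability was quantified by luminescence using CellTiter-Glo.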

[11] = qHTS assay for small molecule activators of the heat shock response signaling pathway (AID 743210; active means well fitted activation curve with a large enough effect in the signal ratio in the repeat runs, with a control signal flat, not every such curve was filed as active; inconclusive means weak or mixed curves; the % refers to the signal ratio; further: potency means the concentration at half of the fitted maximal effect)
Method in brief: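 Heat shock element–beta-lactamase HeLa reporter cells; qHTS with compounds for 5 h at 37 C; detection by FRET substrate fluorescence after 2.5 h at RT.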

[12] = molecular target: Peroxisome proliferator-activated receptor gamma (Homo sapiens) (UniProt P37231); test: qHTS assay to identify small molecule antagonists of the peroxisome proliferator-activated receptor gamma (PPARg) signaling pathway (AID 743191; calls by dose curve; further: nearly all actives have a fitted effect of over 30% in size)
Method in brief: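 GeneBLAzer PPARg UAS-bla HEK293H cells carrying a UAS-driven beta-lactamase reporter were plated at 3000 cells/well, preincubated 5 h at 37C, then given compound for 17 h at 37C; LiveBLAzer B/G FRET substrate was read after 1 h at room temperature.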

[13] = qHTS assay to identify small molecule antagonists of the peroxisome proliferator-activated receptor gamma (PPARg) signaling pathway - cell viability counter screen (AID 743194); further: nearly all actives have a fitted effect of over 55% in size; further: potency means the concentration at half of the fitted maximal effect
Method in brief: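 PPARg-UAS-bla HEK293H cells were plated, rested 5 h at 37 C, then treated with compounds plus rosiglitazone (50 nM final) for 17 h at 37 C; viability was then read by CellTiter-Glo luminescence after 30 min at room temperature.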

[14] = qHTS assay for small molecule agonists of the antioxidant response element (ARE) signaling pathway - cell viability counter screen (AID 743203; calls by dose curve; further: nearly all actives have a fitted effect of over 55% in size)
Method in brief: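 ATP content via CellTiter-Glo luminescence served as the viability measure. Cells: ARE-bla HepG2, 2,000 per well. Exposure: 16 hrs, 37C/5% CO2.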

[15] = qHTS assay to identify small molecule antagonists of the estrogen receptor alpha (ER-alpha) signaling pathway using the BG1 cell line - cell viability counter screen (AID 743081);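 further: compound given together with 17beta-estradiol as the ER stimulus; nearly all actives have a fitted effect of over 45% in size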
[16] = molecular target: Estrogen receptor (Homo sapiens) (UniProt P03372); test: qHTS assay to identify small molecule antagonists of the estrogen receptor alpha (ER-alpha) signaling pathway (AID 743069; active means well fitted curve in the direction sought with a large enough effect in the signal ratio in the repeat runs, not every such curve was filed as active; inconclusive means weak or mixed curves, or effect the other way; inactive means no such curve, though single readings can be large or run the other way; the % refers to the signal ratio)
Estrogen receptor (Homo sapiens), sequence (P03372 whole entry, looked up): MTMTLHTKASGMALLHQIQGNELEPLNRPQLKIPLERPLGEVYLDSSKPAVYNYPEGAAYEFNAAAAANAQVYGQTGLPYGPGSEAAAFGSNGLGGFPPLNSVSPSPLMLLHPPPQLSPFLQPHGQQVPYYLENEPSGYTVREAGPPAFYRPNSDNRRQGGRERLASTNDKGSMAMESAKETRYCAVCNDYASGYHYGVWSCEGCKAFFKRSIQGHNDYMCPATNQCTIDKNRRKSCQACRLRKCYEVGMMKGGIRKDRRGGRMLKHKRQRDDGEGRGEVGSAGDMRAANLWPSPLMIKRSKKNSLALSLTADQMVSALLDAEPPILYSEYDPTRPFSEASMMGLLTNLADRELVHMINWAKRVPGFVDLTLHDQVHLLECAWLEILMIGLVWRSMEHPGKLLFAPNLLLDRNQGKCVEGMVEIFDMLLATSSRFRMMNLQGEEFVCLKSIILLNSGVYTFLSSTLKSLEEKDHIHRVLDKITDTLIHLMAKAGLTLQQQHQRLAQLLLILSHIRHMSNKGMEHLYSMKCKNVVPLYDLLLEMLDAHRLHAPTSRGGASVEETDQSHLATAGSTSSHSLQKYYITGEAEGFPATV
Method in brief: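 A 17beta-estradiol challenge was applied right after compound transfer to ER-alpha-UAS-bla HEK293 cells previously kept in charcoal-stripped serum. Plates stood 18 hr at 37C and 5% CO2; fluorescence was read following 2 hr FRET substrate loading at room temperature.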

[17] = molecular target: Estrogen receptor (Homo sapiens) (UniProt P03372); test: qHTS assay to identify small molecule agonists of the estrogen receptor alpha (ER-alpha) signaling pathway (AID 743075; calls by dose curve;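 further: HEK293 GripTite cells with ER-alpha and UAS-driven beta-lactamase reporter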; further: potency means the concentration at half of the fitted maximal effect)
[18] = molecular target: Estrogen receptor (Homo sapiens) (UniProt P03372); test: qHTS assay to identify small molecule agonists of the estrogen receptor alpha (ER-alpha) signaling pathway using the BG1 cell line (AID 743079); settings: BG1Luc4E2 cells, ERE-luciferase agonist, 22 h; activation: at 70.3 µM (top of the series); further: nearly all actives have a fitted effect of over 20% in size; further: potency means the concentration at half of the fitted maximal effect
[19] = qHTS assay to identify small molecule antagonists of the estrogen receptor alpha (ER-alpha) signaling pathway using the BG1 cell line (AID 743080; calls by dose curve;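 further: BG1 cells stimulated with 17beta-estradiol alongside compound; nearly all actives have a fitted effect of over 25% in size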)
Method in brief: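 After 5 days in phenol-red-free 10% charcoal-stripped FBS medium, BG1-Luc-4E2 cells were seeded, left 24 h at 37 C, co-treated with compounds and 17beta-estradiol for 21.5 h, then assayed for viability and luciferase.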

Row | Structure (SMILES) | Potency [1] | outcome [2] | Potency [3] | Potency [4] | Potency [5] | Potency [6] | Potency [7] | Potency [8] | Potency [9] | Potency [10] | Potency [11] | Potency [12] | Potency [13] | Potency [14] | Potency [15] | Potency [16] | Potency [17] | Potency [18] | Potency [19]
1 | CC[C@@H]([C@H](C)O)n1ncn(-c2ccc(N3CCN(c4ccc(OC[C@@H]5CO[C@@](Cn6cncn6)(c6ccc(F)cc6F)C5)cc4)CC3)cc2)c1=O | 26.6 µM (active) | inactive | inactive | inactive | inactive | inactive | inactive | inactive | 10.6 µM (active) | inactive | inactive |  |  |  |  |  |  |  | 
2 | CCOC(=O)N1CCC(n2c(=O)[nH]c3cc(Cl)ccc32)CC1 |  |  |  |  |  |  |  |  | 6.68 µM (active) | inactive | inactive | inactive | inactive | inactive |  |  |  |  | 
3 | O=C(O)c1c(O)c(-c2ccccc2)nc2ccccc12 |  |  |  |  |  |  |  |  | inactive | inactive | inactive |  |  | inactive |  |  |  |  | 
4 | CCCCCCOC(=O)C(C)C | inactive | inactive | inactive | inactive | inactive | inactive | inactive | inactive | inactive | inactive | inactive |  | inactive | inactive | inactive |  |  |  | 
5 | CC(=O)Oc1ccc(C(=C2CCCCC2)c2ccc(OC(C)=O)cc2)cc1 |  |  | inactive | inactive | inactive | inactive | inactive |  | 29.8 µM (active) | inactive | 26.6 µM (active) |  | inactive | inactive | inactive | inactive | inactive | inactive | inactive
6 | CC(C)(O)c1ccccc1CC[C@@H](SCC1(CC(=O)O)CC1)c1cccc(/C=C/c2ccc3ccc(Cl)cc3n2)c1 |  |  |  | inactive | inactive | 23.7 µM (active) | inactive | inactive |  | inactive | inactive |  |  | inactive | inactive |  | inactive |  | 
7 | CN(C(=O)C(Cl)Cl)c1ccc(OC(=O)c2ccco2)cc1 | inactive | inactive | inactive | inactive | inactive |  | inactive | inactive |  | inactive | inactive |  | inactive | inactive | inactive |  |  |  | 
8 | O=C(O)c1ccccc1NCCc1ccccc1 |  |  |  |  |  |  |  |  |  | inactive | inactive |  | inactive | inactive |  |  |  |  | 
9 | CC(=O)OCC(=O)[C@@]12OC(C)(C)O[C@@H]1C[C@H]1[C@@H]3C[C@H](F)C4=CC(=O)C=C[C@]4(C)[C@@]3(F)[C@@H](O)C[C@@]12C |  |  | inactive | inactive | inactive | inactive | inactive | inactive | inactive | inactive | inactive |  | inactive | inactive | inactive |  |  |  | 
10 | C/C(=N/NC(=O)c1ccncc1)C(=O)O |  |  |  |  |  |  |  |  | inactive | inactive | inactive | inactive |  | inactive |  |  |  |  | 
11 | CC(=O)CC(c1ccc([N+](=O)[O-])cc1)c1c(O)c2ccccc2oc1=O (stereo unspecified) |  |  | inactive | inactive | inactive | inactive | inactive |  | inactive |  | inactive | inactive | inactive | inactive | inactive | inactive | inactive | inactive | inactive
12 | COc1ccc([C@@H]2Sc3ccccc3NC(=O)[C@@H]2O)cc1 |  |  |  |  |  |  |  |  | inactive | inactive | inactive |  | inactive | inactive |  |  |  |  | 
13 | CCCCCCCCCCCCCCC[C@H](O)[C@@H](N)CO |  | inactive | inactive | inactive | inactive | inactive | inactive | inactive |  | inactive | inactive | inactive | inactive | inactive | inactive | inactive | inactive | inactive | inactive
14 | CC(=O)N(c1onc(C)c1C)S(=O)(=O)c1ccc(N)cc1 |  |  |  |  |  |  |  |  | inactive | inactive | inactive |  | inactive | inactive |  |  |  |  | 
15 | COC(=O)c1cc(S(N)(=O)=O)ccc1OC |  |  |  |  |  |  |  |  | inactive | inactive | inactive | inactive | inactive | inactive |  |  |  |  | 
16 | O=C(Nc1ccc([N+](=O)[O-])cc1)Nc1ccc([N+](=O)[O-])cc1 |  | inactive |  | inactive | inactive | inactive | inactive | inactive | 2.66 µM (active) |  | inactive | inactive | 1.33 µM (active) |  | inactive |  |  |  | 
17 | Fc1ccccc1[C@@H](F)COC1CCC(Nc2ncnc3[nH]ncc23)CC1 (stereo partly specified) | 48.6 µM (active) |  | inactive | 24.3 µM (active) | inactive |  | 30.6 µM (active) |  |  |  | inactive |  |  |  | inactive |  |  |  | 
18 | Cc1oncc1C(=O)Nc1ccc(C(F)(F)F)cc1 |  |  | inactive | inactive | inactive |  | inactive | inactive | 30.6 µM (active) | inactive | inactive | inactive | inactive | inactive | inactive | inactive | inactive | inactive | 
19 | CCCCCCCC/C=C\CCCCCCCC(=O)OC(CO)CO | inactive | inactive | inactive | inactive | inactive |  | inactive | inactive |  | 43.6 µM (active) |  |  | inactive | inactive | inactive |  |  |  | 
20 | O=C(O)c1ccc(CO)o1 | inactive | inactive | inactive | inactive | inactive |  | inactive | inactive | inactive |  | inactive | inactive | inactive | inactive | inactive |  |  |  | 
21 | COC(=O)c1cc(Cl)ccc1NS(=O)(=O)C(F)(F)F |  |  |  |  |  |  |  |  | inactive | inactive | inactive | inactive | inactive |  |  |  |  |  | 
22 | Cn1c(=O)c2c(ncn2CC(=O)O)n(C)c1=O |  |  |  |  |  |  |  |  | inactive | inactive |  | inactive | inactive | inactive |  |  |  |  | 
23 | CN1CCCN=C1/C=C/c1cccs1 |  |  |  | inactive | inactive | inactive | inactive | inactive |  | inactive | inactive | inactive | inactive | inactive | inactive | inactive | 23.9 µM [inconclusive] (active) | 7.5 µM (active) | inactive
24 | CC(C)C(OC(=O)c1ccccc1)C(C)(C)COC(=O)c1ccccc1 (stereo unspecified) |  | inactive |  |  | inactive |  | inactive | inactive | inactive | inactive | inactive |  |  | inactive | inactive |  |  |  | 
25 | CO/N=C1\CN(c2nc3c(cc2F)c(=O)c(C(=O)O)cn3C2CC2)CC1CN (stereo unspecified) |  |  | inactive | inactive | inactive | inactive | inactive | inactive |  | inactive | inactive |  | inactive | inactive | inactive | inactive | inactive | inactive | inactive
26 | N#C/C(=C1/SC[C@@H](c2ccc(Cl)cc2Cl)S1)n1ccnc1 | 21.1 µM (active) and 13.3 µM (active) | inactive | inactive |  |  |  | inactive |  |  | inactive | inactive |  |  |  | inactive |  |  |  | 
27 | NC(=O)Cn1c(=O)cc(CCN2CCN(c3nccc4sccc34)CC2)c2ccc(F)cc21 |  |  | inactive | inactive | inactive | inactive |  | inactive | inactive | inactive | inactive |  | inactive |  | inactive |  | inactive |  | inactive
